Data: ChEMBL document CHEMBL4513216, “Probing the Open Global Health Chemical Diversity Library for Multistage-Active Starting Points for Next-Generation Antimalarials” (ACS Infect Dis, 2020)
Among all 68,000 compounds or so, about 2,700 (4%) showed an effect of 50% or more. The sample holds strong results, similar compounds and a random draw of the others, so the mix is not that of the screen.

tested on: Plasmodium berghei; assay: Screen against P. berghei liver stage (PbLuc), transformed with Luciferase, at 2uM; assay type: functional, HepG2; conditions: tested at 2 uM

| Structure (SMILES) | INHIBITION |
| --- | --- |
| Cc1n[nH]c(C2CN(CC(=O)NCCc3ccc(F)cc3)CCO2)n1 (stereo unspecified) | 5.47% |
| CC(C)c1[nH]c2ncccc2c1CN1CCC(O)CC1 | 14.73% |
| CC(C)[C@@H](CO)Nc1cc(-c2cn[nH]c2)ncn1 | 21.81% |
| CC(C)CNC(=O)Nc1ccc(CN2CCOC2=O)cc1 | -15.92% |
| COc1ccc(CN2CCC3(CC2)CCN(CC2CC2)C3=O)cc1 | -0.64% |
| CC(C)c1nc2c(n1C)CCN(CC(=O)Nc1ccncc1)C2 | -14.17% |
| CS(=O)(=O)CCc1ncnn1-c1ccc(F)c(Cl)c1 | 19.38% |
| CCN(Cc1noc(C)n1)C(=O)C(c1ccc(C)cc1)N(C)C (stereo unspecified) | -0.28% |
| CCOC(=O)c1nc(CN2CCC(NC(=O)C(C)C)CC2)cs1 | -3.25% |
| CC(C)(C)NC(=O)C1(Cc2ccccc2-c2ccncc2)CCOCC1 | 16.55% |
| Cc1noc(C)c1CCC(=O)N1CCN(CCn2cncn2)CC1 | 33.75% |
| O=C(c1cn(CC(=O)N2CCCC2)c2ccccc12)C1CC1 | 54.29% |
| CN(C)C(=O)N1CCc2onc(C(=O)Nc3cccnc3)c2C1 | 67.19% |
| Cc1nc(C)n(CC2CCCCN2CC(=O)NC(C2CC2)C2CC2)n1 (stereo unspecified) | 17.75% |
| COc1ccc(C)cc1CC(=O)NS(=O)(=O)c1ccc(C(N)=O)cc1 | 43.75% |
| Clc1ccc(C2(CNC3=NCCN3)CC2)cc1 | 53.98% |
| CCCN1CCN(Cc2cccc(OCC(N)=O)c2)[C@H]2CS(=O)(=O)C[C@H]21 | 64.52% |
| CC1c2ccsc2CCN1Cc1cc2c(cc1O)OCO2 (stereo unspecified) | 12.7% |
| CCOC(=O)[C@]12CCCN(Cc3nccs3)C[C@H]1CN(C(C)C)C2 | 34.47% |
| Cc1noc(C(C)N2CCN(c3ncnc4ccccc34)CC2)n1 (stereo unspecified) | 4.34% |
| Cc1c(C(C)NC2CCN(C(C)C)CC2)cnn1-c1ccc(F)cc1F (stereo unspecified) | 14.82% |
| CCc1ncc2c(n1)CN(CC(=O)Nc1cccnc1)CC2 | -28.98% |

| Structure (SMILES) | INHIBITION |
| --- | --- |
| C=C(C)COCCNC(=O)C1CCCN1C(C)=O (stereo unspecified) | 45.75% |
| COCc1nccc(C2CCCN(Cc3ccc(SC)cc3)C2)n1 (stereo unspecified) | 35.63% |
| CCC(O)CN1CCN(C(=O)c2sccc2C2CC2)CC1 (stereo unspecified) | 34.97% |
| Cc1sc(-c2ccco2)nc1C(=O)N(CC1CCOC1)C1CC1 (stereo unspecified) | -33.43% |
| Cc1c(F)cccc1S(=O)(=O)NCCN | 39.23% |
| CCO[C@@H]1CCN(C(=O)c2ccc[nH]2)[C@@H]1Cc1cnn(C)c1 | 5.28% |
| CCn1cnnc1C1CCN(C(=O)c2cc(OC)ccc2OC)CC1 | -33.61% |
| CCC1CCCCN1Cc1ncc(C(C)(C)C)o1 (stereo unspecified) | 70.27% |
| CN1CCC2(C=C(C(=O)N(C)C)c3ccccc32)CC1 | -10.89% |
| O=C(CN1CCS(=O)(=O)CC1)Nc1ccc(N2CCCC2)nc1 | -4.89% |
| CN(CCCOc1ccccc1)S(=O)(=O)c1cnn(C)c1 | -2.63% |
| CN(C)c1nccc(N(C)Cc2ncnn2C)n1 | 65.42% |
| CCOc1ccccc1C(=O)NC(CC(=O)O)c1cccs1 (stereo unspecified) | -23.34% |
| CC(C)CN1CCc2[nH]cnc2C12CCN(C(=O)c1cccnc1)CC2 | 0.3% |
| CCc1nc(C(=O)N2CCN(CC)CC2)nn1-c1ccccc1Cl | 13.24% |
| CCCc1nnc(NCc2ccc(OC)c(C#N)c2)o1 | 48.21% |
| O=C(c1cn(-c2ccccc2)nn1)N1CCCC(n2cccn2)C1 (stereo unspecified) | -3.05% |
| CNc1cc2c(nn1)CCN(C(=O)c1cc(C)n(C3CC3)c1C)C2 | 26.06% |
| Cc1cccc(C(=O)N2CCCCC2c2ccc(CN(C)C)cc2)n1 (stereo unspecified) | -32.59% |
| Cc1ccc(C(=O)NCc2ccc(N(C)C)cc2)cn1 | 8.73% |
| Cc1cc(CS(=O)(=O)NC2CCCCC2)on1 | 35.46% |
| CC(C)c1nc2c(n1C)CCN(CC(=O)Nc1nncs1)C2 | 60.09% |

| Structure (SMILES) | INHIBITION |
| --- | --- |
| CC(C)(C)OC(=O)NC1CCCN(Cc2cccs2)C1 (stereo unspecified) | 1.08% |
| CCN1CCCc2cc(CN3CCc4c(nc(C)[nH]c4=O)C3)ccc21 | -9.49% |
| Oc1coc2cc(OC[C@@H]3CCCN4CCCC[C@H]34)ccc12 | -61.71% |
| COCCN(CCOC)c1ncccc1Cl | 67.7% |
| COCc1ncc(CN2CCC3(CCC(=O)N(CC(C)O)C3)CC2)cn1 (stereo unspecified) | -40.15% |
| CC(CNC(=O)c1c[nH]nn1)Oc1ccccc1Br (stereo unspecified) | 67.83% |
| Cc1ccsc1C(=O)NC1CCS(=O)(=O)c2ccccc21 (stereo unspecified) | -15.77% |
| COCCO[C@H]1CCN(C(=O)c2ccsc2)[C@H]1Cc1cnn(C)c1 | -10.92% |
| CCOC(=O)CC(C)Nc1nc(C(C)(C)C)nc2c1cnn2C (stereo unspecified) | -70.6% |
| Cc1nccn1C1CCCN(C(=O)c2ccc(N(C)C)nn2)C1 (stereo unspecified) | 19.35% |
| Cc1ccccc1-n1nc(C)c(CN(C)C(C)Cc2ccccn2)c1C (stereo unspecified) | -74.1% |
| Cc1ccc(C(CNCc2ncc[nH]2)N2CCOCC2)s1 (stereo unspecified) | 6.4% |
| O=c1c(NCc2ccncc2)c(NCC(O)CN2CCOCC2)c1=O (stereo unspecified) | 1.08% |
| O=C(c1ccco1)N1CCOCC2(CCN(C3CCOCC3)C2)C1 (stereo unspecified) | -68.56% |
| Cc1nc2ccccc2nc1CN1CCCC1c1c(C)nn(C)c1C (stereo unspecified) | 28.51% |
| Cc1csc(CN2CC[C@H]3C[C@H](c4nc(C)no4)O[C@@H]3C2)n1 | 18.32% |
| CO[C@@H]1CCC[C@@H](N(C)C(=O)c2cc(F)ccc2F)[C@H]1O | 53.16% |
| Cc1nc(C)n(C2CCCN(C(=O)c3cncnc3C)C2)n1 (stereo unspecified) | 62.82% |
| Cc1ccc(-c2nc(CN3CCN(C(=O)C4CC4)CC3)cs2)o1 | -21.93% |
| O=C(NCCc1nnc2n1CCCCC2)N1CCC2(CCOC2)C1 (stereo unspecified) | 69.67% |
| CC1(C)CNC(=O)c2nc(C3CCCN(C(=O)C4CC4)C3)[nH]c2C1 (stereo unspecified) | 73.68% |
| Cc1nc(C)n(CC2CCCCN2CC(=O)Nc2c(C)n[nH]c2C)n1 (stereo unspecified) | -91.52% |
